The entries come from a sample that favours hits as a whole.
Pf apPOL inh = Pf-apPOL DNA polymerase inhibition | Recombinant Pf-apPOL, molecular beacon fluorescence, 1.5 h | inhibition, % at 10 µM | 210,000 tested, 0.25% active | AID 1794808
mHTT-CaM PPI inh = inhibitors of human mutant huntingtin-calmodulin interaction | inhibition, % at 15 µM | AlphaScreen His-mHTT/GST-CaM binding, luminescence | P42858 | 190,000 tested, 3.6% active
A number is an active result. Rule as the data show it: active = inhibition above about 50%; inactive = the rest.

How did O=C(Nc1ccc([N+](=O)[O-])cc1)N1CCN(c2ccccn2)CC1 do in these assays?
Pf apPOL inh: inactive; mHTT-CaM PPI inh: inactive

Results for COc1ccc(C(=O)Nc2ccccc2C(N)=O)cc1 ?
Pf apPOL inh: inactive; mHTT-CaM PPI inh: inactive

Results for Cc1cccc(NCN2C(=O)S/C(=C\c3ccc(N(C)C)cc3)C2=O)c1 ?
Pf apPOL inh: inactive; mHTT-CaM PPI inh: inactive

How did CSc1ccccc1N1C(=O)NC2CC1(C)Oc1ccc(Cl)cc12 (stereo not drawn) do in these assays?
Pf apPOL inh: inactive; mHTT-CaM PPI inh: inactive

Results for Cc1ccc2c(c1)C(c1ccccc1)N(C(=O)c1ccccc1Br)CC(=O)N2 (stereo not drawn) ?
Pf apPOL inh: inactive; mHTT-CaM PPI inh: inactive

Results for O=C(NCc1ccco1)c1cc(Sc2cccc(Cl)c2)nc2ccccc12 ?
Pf apPOL inh: inactive; mHTT-CaM PPI inh: inactive

What do the screens show for `Cc1ccc(N=Cc2cc3c(cc2[N+](=O)[O-])OCO3)cc1Br`?
Pf apPOL inh: inactive; mHTT-CaM PPI inh: 69.0

How did COc1ccccc1[C@H]1C(c2cccc(C)c2)=NN(c2ccccc2)[C@@H]1CO do in these assays?
Pf apPOL inh: inactive; mHTT-CaM PPI inh: 86

What do the screens show for `COc1ccc(C)cc1NCc1ccncc1`?
Pf apPOL inh: inactive; mHTT-CaM PPI inh: inactive

How did O=C1Nc2ccccc2C12Oc1ccccc1C1CC(c3ccccc3)=NN12 (stereo not drawn) do in these assays?
Pf apPOL inh: inactive; mHTT-CaM PPI inh: 100

Results for O=c1[nH]cnc(O)c1[N+](=O)[O-] ?
Pf apPOL inh: inactive

What do the screens show for `CCCNC(=O)c1c[nH]c2ccc(S(=O)(=O)N(CC)c3ccc(F)cc3)cc2c1=O`?
Pf apPOL inh: inactive; mHTT-CaM PPI inh: inactive

What do the screens show for `Brc1ccc(-c2ccc(CNCc3ccco3)o2)cc1`?
Pf apPOL inh: inactive; mHTT-CaM PPI inh: 92

How did COc1ccc(-c2n[nH]c(C)c2Oc2ccccc2)c(O)c1 do in these assays?
Pf apPOL inh: inactive; mHTT-CaM PPI inh: inactive

What do the screens show for `CC(C)N1CCC2(CC1)C(C#N)=C(O)NC1=C2C(=O)CC(C)(C)C1`?
mHTT-CaM PPI inh: inactive

Results for C=C1CCN([C@H](C(=O)NCc2ccc(Cl)c(Cl)c2)C(C)C)S(=O)(=O)c2ccccc21 ?
Pf apPOL inh: inactive; mHTT-CaM PPI inh: 73.5

What do the screens show for `COc1ccc(OC)c(C2NC(C(=O)O)CS2)c1` (stereo not drawn)?
Pf apPOL inh: inactive; mHTT-CaM PPI inh: inactive

How did COc1ccc(C(=O)ON=C2C(C)=CC(=O)C=C2C)cc1 do in these assays?
Pf apPOL inh: inactive; mHTT-CaM PPI inh: 55

How did CC(C)c1ccc(CNC(=O)C2CCN(c3nnc(-c4ccccc4)o3)CC2)cc1 do in these assays?
Pf apPOL inh: inactive; mHTT-CaM PPI inh: inactive

What do the screens show for `Cn1cccc1CN1CCC(c2nc(-c3ccccc3)no2)C1` (stereo not drawn)?
Pf apPOL inh: inactive; mHTT-CaM PPI inh: 50

How did Cc1nc(SCc2ccccc2)n[nH]1 do in these assays?
Pf apPOL inh: inactive; mHTT-CaM PPI inh: inactive

What do the screens show for `CC(=O)Nc1cc(C(=O)NCC(C)C)c2ccc(C)nc2c1`?
Pf apPOL inh: inactive; mHTT-CaM PPI inh: inactive

Results for CC(=O)N1CCC(n2c(C)nc(C(=O)NCCN(C)C)c2C)CC1 ?
Pf apPOL inh: inactive; mHTT-CaM PPI inh: inactive

Results for Cc1cc2c(c(=O)[nH]1)C(=O)O/C2=C/c1cn[nH]c1-c1cccs1 ?
mHTT-CaM PPI inh: 64

Results for O=C(C=Cc1ccc(Cl)c(Cl)c1)NCc1cccnc1 ?
Pf apPOL inh: inactive

Results for Cc1ccc(-c2nc3ccccc3o2)cc1NC(=O)c1ccc([N+](=O)[O-])cc1Cl ?
Pf apPOL inh: inactive; mHTT-CaM PPI inh: inactive

Results for O=[N+]([O-])c1cc2c(cc1C=Nc1ccc(I)cc1)OCO2 ?
Pf apPOL inh: inactive; mHTT-CaM PPI inh: 64.0

What do the screens show for `O=[N+]([O-])c1ccc(S(=O)(=O)N2CCN(C/C=C/c3ccccc3)CC2)cc1`?
Pf apPOL inh: inactive; mHTT-CaM PPI inh: inactive

Results for COc1ccccc1CNc1ccc2c(c1)ncn2C1CCCCC1 ?
Pf apPOL inh: inactive; mHTT-CaM PPI inh: 55

Results for O=C(NCCS(=O)(=O)NCc1ccccc1Cl)c1ccccc1 ?
Pf apPOL inh: inactive; mHTT-CaM PPI inh: inactive

How did Cc1cc(C2CCCN2Cc2cc(Br)ccc2O)no1 (stereo not drawn) do in these assays?
Pf apPOL inh: inactive; mHTT-CaM PPI inh: 62

Results for N#Cc1ccc(-c2nc(Cc3c(F)cccc3Cl)no2)cc1 ?
Pf apPOL inh: inactive; mHTT-CaM PPI inh: inactive

Results for Cc1ccc(C2=N/C(=C\c3ccc(C(C)C)cc3)C(=O)O2)cc1[N+](=O)[O-] ?
Pf apPOL inh: inactive; mHTT-CaM PPI inh: inactive

Results for CCOC(=O)c1oc2cc(OCC(=O)c3ccc(OC)cc3)ccc2c(=O)c1-c1ccc(OC)cc1 ?
Pf apPOL inh: inactive; mHTT-CaM PPI inh: inactive

What do the screens show for `Cc1cc(O)c(Cc2c(O)cc(C)[nH]c2=O)c(=O)[nH]1`?
Pf apPOL inh: inactive; mHTT-CaM PPI inh: inactive

How did Cc1nc(-c2cccc(NC(=O)c3cccc([N+](=O)[O-])c3)c2)cs1 do in these assays?
Pf apPOL inh: inactive; mHTT-CaM PPI inh: inactive

Results for O=C(CC1CCN(C(=O)c2ccccc2Cl)CC1)NCc1ccccc1F ?
Pf apPOL inh: inactive; mHTT-CaM PPI inh: inactive

Results for O=C(Cc1ccccc1)NC1CCCCCC1 ?
Pf apPOL inh: inactive; mHTT-CaM PPI inh: inactive

What do the screens show for `O=C(c1cccc(F)c1)N1CCCC2(CC(c3ccncc3)=CO2)C1` (stereo not drawn)?
Pf apPOL inh: inactive; mHTT-CaM PPI inh: inactive

What do the screens show for `CCOc1ccc(C(C)NC(=O)c2cc(NC(C)=O)cc3nc(C)ccc23)cc1` (stereo not drawn)?
Pf apPOL inh: inactive; mHTT-CaM PPI inh: inactive

What do the screens show for `Cc1cccc(C2CC(c3ccc(Br)cc3)Nc3nc(N)nn32)c1` (stereo not drawn)?
Pf apPOL inh: inactive; mHTT-CaM PPI inh: 54.9

What do the screens show for `CC(=O)Nc1cc(C(=O)NCc2ccccc2C)c2ccc(C)nc2c1`?
Pf apPOL inh: inactive; mHTT-CaM PPI inh: 73

How did CCN(Cc1ccccc1)S(=O)(=O)c1ccccc1Br do in these assays?
Pf apPOL inh: inactive; mHTT-CaM PPI inh: inactive

Results for CCOc1ccccc1NC(=O)c1cc(S(=O)(=O)NCc2ccccc2OC)ccc1F ?
Pf apPOL inh: inactive; mHTT-CaM PPI inh: inactive

How did CC1=NN(C(=O)COc2ccc(Cl)c(C)c2)C(O)(C(F)(F)F)C1 (stereo not drawn) do in these assays?
Pf apPOL inh: inactive; mHTT-CaM PPI inh: inactive

Results for CN(CC(=O)N1CCOCC1)S(=O)(=O)c1ccc2[nH]c3c(c2c1)CCCC3 ?
Pf apPOL inh: inactive; mHTT-CaM PPI inh: inactive

What do the screens show for `CCC(=O)Nc1ccccc1NC(=O)CC`?
Pf apPOL inh: inactive; mHTT-CaM PPI inh: inactive

How did Cc1ccc(N(CC(=O)Nc2ccccc2C(=O)NC(C)C)S(C)(=O)=O)cc1 do in these assays?
Pf apPOL inh: inactive; mHTT-CaM PPI inh: inactive

How did Cc1ccc(C(=O)N=C2SCCN2C(=O)c2ccc(C)s2)s1 do in these assays?
Pf apPOL inh: inactive; mHTT-CaM PPI inh: 87.0

How did CCc1cc(C2CCCN2Cc2ccc(OC)c(O)c2)on1 (stereo not drawn) do in these assays?
Pf apPOL inh: inactive; mHTT-CaM PPI inh: inactive

Results for CN(C)c1ccc(N2CCC(C(=O)NCCc3c[nH]c4ccccc34)CC2)nn1 ?
Pf apPOL inh: inactive; mHTT-CaM PPI inh: 96.4

What do the screens show for `CCOC1=NN(c2ccc([N+](=O)[O-])cc2)C(=O)/C1=C/c1ccc(Cl)cc1Cl`?
Pf apPOL inh: inactive; mHTT-CaM PPI inh: inactive
